Test results: PubChem BioAssay (NCI)
About 83,000 compounds went through this panel and 20% of them were active in at least one assay; those are over-represented in the sample as a whole.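 96-well plates, one dose, 48 hours. Percent growth reported; active if below 10.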 Activity calls are given as the source filed them.

Key:
Assay in all cases: NCI-60 one-dose screen, 48 h (100 = growth as untreated, 0 = no growth, -100 = all killed)
Conditions in all cases: 10 µM
NCI-H23 lung = test system: NCI-H23 lung
NCI-H226 lung = test system: NCI-H226 lung
HOP-62 NSCLC = test system: HOP-62 NSCLC
NCI-H460 lung = test system: NCI-H460 lung
HOP-92 NSCLC = test system: HOP-92 NSCLC
NCI-H522 lung = test system: NCI-H522 lung
786-0 renal = test system: 786-0 renal
COLO 205 colon = test system: COLO 205 colon
A549/ATCC NSCLC = test system: A549/ATCC NSCLC

Measured: growth

COc1ccc(C(=O)COc2cccc(/C=C3\Cc4ccccc4C3=O)c2)cc1
inactive: NCI-H23 lung 74.5% | NCI-H226 lung 73.4% | HOP-62 NSCLC 93.2% | NCI-H460 lung 111% | HOP-92 NSCLC 48.7% | NCI-H522 lung 56.6% | 786-0 renal 82.2% | COLO 205 colon 124%

CC(C)N(CCOc1ccc(-c2nc3sccn3c2-c2ccnc(S(C)(=O)=O)n2)cc1)C(C)C
inactive: NCI-H23 lung 90.3% | NCI-H226 lung 87.7% | HOP-62 NSCLC 85.2% | NCI-H460 lung 102% | HOP-92 NSCLC 29.6% | A549/ATCC NSCLC 105% | 786-0 renal 77.6% | COLO 205 colon 86.8%

CN(C)c1ccc(/C=N/NC(=O)c2ccccc2Nc2cccc(C(F)(F)F)c2)cc1
inactive: NCI-H23 lung 91.2% | NCI-H226 lung 101% | HOP-62 NSCLC 79.6% | NCI-H460 lung 96.3% | HOP-92 NSCLC 73% | NCI-H522 lung 83.2% | 786-0 renal 90.1% | COLO 205 colon 111%

CCN(CC)CCN1c2nc3ccccc3cc2Sc2cc3ccccc3nc21
active: NCI-H23 lung -5.59% | NCI-H226 lung -10.6% | NCI-H460 lung -95.2% | HOP-92 NSCLC -12.9% | NCI-H522 lung -69.4% | 786-0 renal -40% | COLO 205 colon -73.9%
inactive: HOP-62 NSCLC 12.8%

CC(C)(C)OC(=O)CN1CCc2c(sc3ncnc(N/N=C/c4cccc5ccccc45)c23)C1
inactive: NCI-H23 lung 40.6% | NCI-H226 lung 53.1% | HOP-62 NSCLC 45.5% | NCI-H460 lung 20.9% | HOP-92 NSCLC 54.9% | A549/ATCC NSCLC 43.7% | 786-0 renal 44.1% | COLO 205 colon 18.4%

O=C(Nc1cccc2c1CCCC2)c1cc2ccccc2cc1O
inactive: NCI-H226 lung 35.1% | HOP-62 NSCLC 69.9% | NCI-H460 lung 27.3% | A549/ATCC NSCLC 33.8% | 786-0 renal 43.7% | COLO 205 colon 92.3%
active: NCI-H23 lung 3.43% | HOP-92 NSCLC -20.6%

C=CCN(CC=C)C(=O)[C@H](CC)[C@@H]1CC[C@@H](C)[C@@H]([C@H](C)[C@@H](O)[C@@H](C)C(=O)[C@H](CC)C2O[C@]3(C=C[C@@H](O)[C@]4(CC[C@@](C)([C@H]5CC[C@](O)(CC)[C@H](C)O5)O4)O3)[C@H](C)C[C@@H]2C)O1 (some centres not stated)
inactive: HOP-62 NSCLC 12% | A549/ATCC NSCLC 11.5% | 786-0 renal 20%
active: NCI-H23 lung 6.23% | NCI-H226 lung -0.687% | NCI-H460 lung 3.23% | HOP-92 NSCLC -23.9% | COLO 205 colon -62.4%

CCNCC(=O)Nc1ccc(C(=O)OCC)cc1
inactive: NCI-H23 lung 99.9% | NCI-H226 lung 109% | HOP-62 NSCLC 90.5% | NCI-H460 lung 99.5% | HOP-92 NSCLC 113% | A549/ATCC NSCLC 103% | 786-0 renal 89.6% | COLO 205 colon 108%

Cc1cc(SCc2ccccc2)nc(N)n1
inactive: NCI-H23 lung 97.3% | NCI-H226 lung 115% | HOP-62 NSCLC 105% | NCI-H460 lung 111% | HOP-92 NSCLC 85.2% | A549/ATCC NSCLC 105% | 786-0 renal 79.1% | COLO 205 colon 127%

O=C(Nc1ccc(OCc2nnc(-c3ccc(Cl)cc3)o2)c(F)c1)Nc1ccc(Cl)c(C(F)(F)F)c1
inactive: HOP-62 NSCLC 16.6% | A549/ATCC NSCLC 12.8% | 786-0 renal 10.1%
active: NCI-H23 lung -5.04% | NCI-H226 lung -4.39% | NCI-H460 lung 2.73% | HOP-92 NSCLC -19.3% | COLO 205 colon -76.9%

Cn1cnc([N+](=O)[O-])c1/C=C1\Oc2ccc(Br)cc2C1=O
inactive: NCI-H23 lung 93% | NCI-H226 lung 101% | HOP-62 NSCLC 100% | NCI-H460 lung 97.3% | NCI-H522 lung 52.7% | A549/ATCC NSCLC 104% | 786-0 renal 91.4% | COLO 205 colon 98%

CCOC(=O)c1cc(C(=O)c2cc(OC)c(OC)c(OC)c2)n2ccc(-c3cc[n+](CC(=O)c4cc(OC)c(OC)c(OC)c4)cc3)cc12
inactive: NCI-H23 lung 63.6% | NCI-H226 lung 90.8% | HOP-62 NSCLC 94.8% | HOP-92 NSCLC 46.2% | A549/ATCC NSCLC 31.3% | COLO 205 colon 43.7%
active: NCI-H460 lung -10.3% | 786-0 renal -82.3%

CC(=O)Nc1ccc(S(=O)(=O)N/N=C(\C)c2ccc(C)cc2C)cc1
inactive: NCI-H23 lung 105% | NCI-H226 lung 107% | HOP-62 NSCLC 100% | NCI-H460 lung 106% | NCI-H522 lung 91.1% | A549/ATCC NSCLC 99.9% | 786-0 renal 105% | COLO 205 colon 103%

COc1ccc2c(c1)C(=O)/C(=C/c1ncc([N+](=O)[O-])n1C)O2
active: NCI-H23 lung -5.43% | NCI-H226 lung -24.6% | HOP-62 NSCLC -27% | NCI-H460 lung -42.6% | NCI-H522 lung -51.5% | A549/ATCC NSCLC -27.8% | 786-0 renal -26.3% | COLO 205 colon -47.5%

O=C1c2c(c(=O)[nH]c3ccccc23)CCN1Cc1ccccc1
inactive: NCI-H23 lung 102% | NCI-H226 lung 97.1% | HOP-62 NSCLC 92.7% | NCI-H460 lung 108% | NCI-H522 lung 90.6% | A549/ATCC NSCLC 103% | 786-0 renal 99.8%

NC1=NC(c2ccccc2)C2=C(N1)/C(=C/c1ccccc1)CCC2 (configuration not stated)
inactive: NCI-H23 lung 78.1% | NCI-H226 lung 109% | HOP-62 NSCLC 114% | NCI-H460 lung 98.9% | NCI-H522 lung 48.4% | A549/ATCC NSCLC 87% | 786-0 renal 101% | COLO 205 colon 112%

Cc1c2c(nn1C(=O)c1nn(-c3ccc(Cl)cc3)cc1O)-c1ccccc1CC2
active: NCI-H460 lung 9.48% | NCI-H522 lung -8.04% | COLO 205 colon -4.51%
inactive: NCI-H23 lung 16.6% | NCI-H226 lung 22% | HOP-62 NSCLC 23.7% | A549/ATCC NSCLC 21.8% | 786-0 renal 21.1%

CN(C)c1nc(N)c2nccnc2n1
inactive: NCI-H23 lung 87.9% | NCI-H226 lung 105% | HOP-62 NSCLC 111% | NCI-H460 lung 108% | HOP-92 NSCLC 101% | A549/ATCC NSCLC 99.6% | 786-0 renal 109% | COLO 205 colon 100%

COc1ccc2c(c1)C(=O)/C(=C/c1ccc([N+](=O)[O-])o1)O2
active: NCI-H23 lung -59% | NCI-H226 lung -13.7% | HOP-62 NSCLC -45.3% | NCI-H460 lung -46.8% | NCI-H522 lung -85% | A549/ATCC NSCLC -5.34% | 786-0 renal -71% | COLO 205 colon -81.6%

Cc1ccc(NC(=O)N2CCCCC2)cc1[N+](=O)[O-]
inactive: NCI-H23 lung 91.1% | NCI-H226 lung 94.9% | HOP-62 NSCLC 84.2% | NCI-H460 lung 108% | A549/ATCC NSCLC 39.5% | 786-0 renal 102% | COLO 205 colon 99.4%
active: NCI-H522 lung -29.1%

Cc1ccc(NC(=S)NNC(=S)Nc2ccc(C)cc2)cc1
inactive: NCI-H23 lung 72.8% | NCI-H226 lung 94.7% | HOP-62 NSCLC 45.2% | NCI-H460 lung 89.4% | NCI-H522 lung 32.7% | A549/ATCC NSCLC 67% | 786-0 renal 58.9% | COLO 205 colon 84.3%

CC1C(=NC(=O)c2cnccn2)C(C)C(c2ccc(Cl)cc2)NC1c1ccncc1 (configuration not stated)
inactive: NCI-H23 lung 94% | NCI-H226 lung 101% | HOP-62 NSCLC 97.7% | NCI-H460 lung 108% | NCI-H522 lung 70.9% | A549/ATCC NSCLC 92.9% | 786-0 renal 90.8%

COc1ccc(C2CC(c3cc(OC)c(OC)c(OC)c3)=NN2)cc1 (configuration not stated)
inactive: NCI-H23 lung 86.6% | NCI-H226 lung 93.2% | HOP-62 NSCLC 98.1% | NCI-H460 lung 51.5% | NCI-H522 lung 53.3% | A549/ATCC NSCLC 51.7% | 786-0 renal 92.1% | COLO 205 colon 55.1%

Nc1ccc(CC[C@H]2CCC/C=C/[C@@H]3C[C@H](O)C[C@H]3[C@H](O)/C=C/C(=O)O2)cc1
active: NCI-H23 lung -22.7% | NCI-H226 lung 5.2% | NCI-H522 lung -46.6%
inactive: HOP-62 NSCLC 14.2% | NCI-H460 lung 10.5% | A549/ATCC NSCLC 11.9%

O=C1CC(=O)N(C(=O)c2nn(-c3ccc(Cl)cc3)cc2O)N1
active: NCI-H522 lung 5.35% | COLO 205 colon -13.4%
inactive: NCI-H23 lung 39.3% | NCI-H226 lung 43.1% | HOP-62 NSCLC 38.8% | NCI-H460 lung 27.4% | A549/ATCC NSCLC 44.5% | 786-0 renal 50.7%

COc1cc(/C=C2\CCCC3C2=Nc2ccccc2NC3c2cc(OC)c(OC)c(OC)c2)cc(OC)c1OC (configuration not stated)
active: NCI-H23 lung 8.47% | NCI-H226 lung -38.4% | HOP-62 NSCLC -3.43% | NCI-H460 lung -12.2% | NCI-H522 lung -6.47% | A549/ATCC NSCLC 5.87% | 786-0 renal 1.85% | COLO 205 colon 0.19%

COc1ccc(C(=O)c2cc3c(OC)c(OC)c(OC)cc3[nH]2)cc1
inactive: NCI-H23 lung 32.3% | NCI-H226 lung 86.5% | HOP-62 NSCLC 77.8% | NCI-H460 lung 16.8% | NCI-H522 lung 25.4% | A549/ATCC NSCLC 36.6% | 786-0 renal 73.2% | COLO 205 colon 37.4%

COc1cc2cc(Oc3ccc(NC(=O)c4cccc(C(F)(F)F)c4)cc3)c(C)nc2cc1OC
inactive: NCI-H23 lung 27.1% | NCI-H226 lung 48.1% | HOP-62 NSCLC 87.1% | NCI-H460 lung 28.3% | NCI-H522 lung 28.9% | A549/ATCC NSCLC 24.1% | 786-0 renal 45.4% | COLO 205 colon 27.2%

COc1cc(-c2ccc(N=Nc3ccc4c(S(=O)(=O)O)ccc(N)c4c3O)c(OC)c2)ccc1N=Nc1ccc2c(S(=O)(=O)O)ccc(N)c2c1O
inactive: NCI-H23 lung 101% | NCI-H226 lung 102% | HOP-62 NSCLC 85.9% | NCI-H460 lung 108% | NCI-H522 lung 105% | A549/ATCC NSCLC 106% | 786-0 renal 120% | COLO 205 colon 95.7%

COc1ccc(N(C)c2ncnc3occ(C)c23)cc1
inactive: NCI-H226 lung 27.5% | HOP-62 NSCLC 34.6% | A549/ATCC NSCLC 15% | 786-0 renal 17.8%
active: NCI-H23 lung 6.05% | NCI-H460 lung 2.75% | NCI-H522 lung -37.7% | COLO 205 colon -62.4%

COc1cc(C2CC(c3ccc4c(c3)OCO4)=NN2c2ccccc2)cc(OC)c1OC (configuration not stated)
inactive: NCI-H23 lung 93.9% | NCI-H226 lung 102% | HOP-62 NSCLC 104% | NCI-H460 lung 103% | HOP-92 NSCLC 84.1% | A549/ATCC NSCLC 98.5% | 786-0 renal 95.9% | COLO 205 colon 86.8%

O=C1CC(SC(=S)C2CCCC2=O)C(=O)N1 (configuration not stated)
inactive: NCI-H23 lung 98.4% | NCI-H226 lung 92.4% | HOP-62 NSCLC 106% | NCI-H460 lung 104% | NCI-H522 lung 109% | A549/ATCC NSCLC 101% | 786-0 renal 95.7% | COLO 205 colon 116%
